Results from PubChem BioAssay AID652176 (Sanford-Burnham Center for Chemical Genomics, 2013).
Hit rate of the full screen: of about 2,400 compounds, about 25 (1%) were called active. These entries were drawn from the full list. Unmarked numbers belong to inactive results.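 The calls were made as follows: active = replicate-average signal at least 3 plate SD below neutral wells, shown as high inhibition, flagging enzyme-inhibiting false positives; inactive = the rest.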

What follows are compounds tested on Beta-galactosidase (Escherichia coli), counter-screen for EBI2 antagonists (assay: E. coli beta-galactosidase enzyme inhibition, confirmation, counter-screen for EBI2 antagonist project, biochemical, luminescence, single concentration (AID 652176;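 also: 0% = DMSO wells with enzyme and 100% = wells lacking enzyme; higher means stronger loss of beta-gal luminescence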)). Settings: purified beta-galactosidase, luminescent Galacton Star, 15 min; at 5 µM; stronger effect = higher value.

Row | SMILES | inhibition
1 | Cc1ccc2oc(=O)c3cnn(CC(=O)N4CCCCCC4)c3c2c1 | 6.6%
2 | COc1ccc(-c2cc(C3CCN(c4ncccc4[N+](=O)[O-])CC3)[nH]n2)cc1 | 12%
3 | Cc1ccc(N2CC(C(=O)Nc3ccc(S(=O)(=O)N4CCCC4)cc3)CC2=O)cc1C (configuration not stated) | 2.23%
4 | O=C(NNC(=O)c1ccc2ccccc2c1)c1ccc(Cl)cc1 | 7.62%
5 | O=C(/C=C/c1cccc([N+](=O)[O-])c1)N1CCN(Cc2ccccc2)CC1 | -5.48%
6 | CCC(c1nnc(SCC(=O)NNC(=O)c2ccccc2)n1Cc1ccccc1)N(C)C (configuration not stated) | -17.6%
7 | COc1ccc(C(=O)/C=C/c2ccc(OC3CSC3)cc2)cc1 | 4.77%
8 | Cc1ccc(S(=O)(=O)N2CCN(C(=O)CSc3cc(C)ccc3C)CC2)c(C)c1 | 2.31%
9 | CC(C)Cc1ccc(-c2cc3nc(NCc4cccc(Cl)c4)ccn3n2)cc1 | -21.1%
10 | Cc1ccc(CSCCNC(=O)CN(c2ccc(F)cc2)S(C)(=O)=O)cc1 | 3.75%
11 | Cc1ccc(SCC(=O)N2CCN(c3ccc(F)cc3)CC2)cc1 | 1.65%
12 | Cc1cccc(N2CCN(C(=O)c3cc4c(=O)[nH]c5ccccc5c4n3C)CC2)c1C | 5.01%
13 | CCOc1ccc(CCN2C(=S)N([C@@H](CC(C)C)CN3CCC[C@@H]3CN3C(=S)NC[C@@H]3Cc3ccc(O)cc3)C[C@@H]2Cc2ccc(O)cc2)cc1 | -18.9%
14 | Cc1cc(C)c2c(=O)n3c(nc2c1)C(CC(C)C)NC(=O)c1cc2ccccc2cc1-3 (configuration not stated) | 7.36%
15 | Cc1cs/c(=N\N=C\c2ccc(O)cc2)n1Cc1ccco1 | 10%
16 | COc1ccc(-n2c(Cc3cccn3C)nnc2SCC(=O)Nc2cc(C)cc(C)c2)cc1 | 5.9%
17 | Cc1cccc(N=C2NC(=O)/C(=C/c3cn(C)c4ccccc34)S2)c1 | 8.09%
18 | COc1cccc(NC(=O)Cn2c3ccc(F)cc3c3nc4n(c(=O)c32)CCS4)c1 | 1.47%
19 | COc1ccc2cc(C3=CC(=O)C[C@H](c4ccc5c(c4)OCO5)C3)ccc2c1 | -16.2%
20 | Cc1cccc(-n2c(O)c(C=Nc3ccccc3N)c(=O)[nH]c2=O)c1 | 1.72%
21 | O=C(NCc1ccc(Cl)cc1)c1cc(=O)nc2sc(-c3ccccc3)nn12 | 2.99%
22 | COc1ccc(CNC(=O)CN(c2ccc(OC)c(Cl)c2)S(=O)(=O)c2ccc(C)cc2)cc1 | -10.2%

Row | SMILES | inhibition
23 | COc1ccc([C@H]2CC(=O)C=C(/C=C/c3ccc(Cl)cc3)C2)cc1 | -9.12%
24 | CCOC(=O)N1CCN(C(=O)CSc2ccc(Cl)cc2)CC1 | 5.7%
25 | COc1ccc([C@H]2CC(=O)C=C(c3ccc(C)cc3)C2)cc1 | 5.89%
26 | O=C(CCc1ccccc1)NNC(=O)COc1ccc(Cl)cc1 | 4.21%
27 | COc1ccc(N(CC(=O)Nc2cc(OC)ccc2OC)S(=O)(=O)c2c(C)noc2C)cc1 | 6.51%
28 | Fc1ccccc1/C=N/Nc1cc(N2CCCCC2)ncn1 | -5.12%
29 | Cc1cccc(OCC(O)CN2CCN(S(=O)(=O)c3ccc(C)cc3C)CC2)c1 (configuration not stated) | -7.67%
30 | N#Cc1ccc(C2=CC(=O)C[C@H](c3ccc(Cl)cc3)C2)cc1 | 9%
31 | Cc1ccc(-c2nn(-c3ccccc3)cc2/C=C/C(=O)Nc2cccc(S(N)(=O)=O)c2)cc1 | 7.52%
32 | O=C(COc1ccc(Cl)cc1)N1CCN(c2cccc(C(F)(F)F)c2)CC1 | 4.01%
33 | Cc1ccc(O/C=C2\OC(=O)c3ccccc32)cc1 | -6.52%
34 | O=c1[nH]c(CN2CCN(S(=O)(=O)c3ccc4c(c3)OCCO4)CC2)nc2sc3c(c12)CCCC3 | 5.78%
35 | Cc1ccc(OCC(=O)N2CCN(C(=O)c3cccnc3)CC2)cc1 | -9.4%
36 | Cc1cc(OCC(=O)N2CCN(c3ncccn3)CC2)ccc1Cl | 2.13%
37 | Cc1cc(C)cc(Oc2nc3c(C)cccn3c(=O)c2/C=C(\C#N)C(=O)NC2CCS(=O)(=O)C2)c1 (configuration not stated) | -6.32%
38 | O=C(Nc1ncc2c(n1)CC(c1ccco1)CC2=O)c1ccc(Cl)cc1 (configuration not stated) | 8.95%
39 | Cc1ccc2oc(=O)c3cnn(CC(=O)N(Cc4ccco4)C4CCCCC4)c3c2c1 | -17.5%
40 | CCC1Nc2ncnc(N3CCN(c4ccccc4)CC3)c2N(Cc2ccc(Cl)cc2)C1=O (configuration not stated) | 69% (active)
41 | CCOC(=O)C1CCN(C(=O)COc2cc(C)c(Br)c(C)c2)CC1 | 2.96%
42 | N#Cc1ccc(C(c2nnnn2CCc2ccccc2)N2CCCCCC2)cc1 (configuration not stated) | 7.67%
43 | CC1CCc2sc3nc(N4CCN(CCO)CC4)n4ncnc4c3c2C1 (configuration not stated) | -1.4%
44 | COc1ccc(/C=N/N=C/c2c[nH]c(=O)c(C#N)c2Nc2ccccc2)cc1 | -8.65%

Row | SMILES | inhibition
45 | COc1ccc(/C=C/C(=O)c2ccc(OC)cc2O)cc1 | -7.89%
46 | COc1ccc(OCC(=O)N2CCN(C(=O)COc3ccccc3)CC2)cc1 | -7.53%
47 | COc1ccc(-c2cc(NC=O)c3ncc(-c4cccc(C(=O)N(C)C)c4)n3c2)c(OC)c1 | -10.8%
48 | COc1cc(/C=C(\C#N)C(=O)Nc2ccc3ccccc3c2)c([N+](=O)[O-])cc1OC | -8.92%
49 | CC(=O)/C(=N\Nc1ccc(Cl)cc1Cl)Sc1cccc2cccnc12 | -5.07%
50 | O=C(NCc1ccc(Cl)cc1)C1CCN(S(=O)(=O)c2cccs2)CC1 | 1.5%
51 | COc1ccccc1CCNC(=O)C1CCN(C(=O)/C=C/c2ccccc2)CC1 | 6.37%
52 | O=C(c1cc2cc(F)ccc2[nH]1)N1CCN(c2ccc(F)cc2)CC1 | 1.06%
53 | COc1ccccc1N1CCN(C(=O)c2cc(=O)c3cc(C)ccc3o2)CC1 | 2.71%
54 | CCOc1ccc(C(C)=O)cc1COC(=O)c1cnc(Cl)c(Cl)c1 | -6.96%
55 | O=C(NCCCc1ccccc1)C1CCC(=O)N(CCc2ccc(Cl)cc2)C1 (configuration not stated) | 1.78%
56 | CN1CCc2ccccc2C1Cc1ccccc1NC(=O)c1sc2ccccc2c1Cl (configuration not stated) | -9.49%
57 | Cc1cccc(C)c1-n1nnnc1C(CCc1ccccc1)N1CCN(C/C=C/c2ccccc2)CC1 (configuration not stated) | -14.6%
58 | Cc1ccc(OCC(=O)N2CCN(S(=O)(=O)c3ccc(Cl)s3)CC2)cc1C | 0.1%
59 | O=C(CSc1ccccc1)Nc1cc(Cl)ccc1Oc1ccccc1 | -9.14%
60 | CCOC(=O)N1CCN(C(=O)COc2ccc(Cl)cc2C)CC1 | 11%
61 | CCN1CCN(C(=O)CSc2ccc(C)cc2)CC1 | -12.6%
62 | COc1cccc(-c2cc(C(=O)N3CCN(c4ccccc4OC)CC3)no2)c1 | 5.78%
63 | c1ccc(C(c2ccccc2)N2CCN(Cc3nnnn3C3CCCCC3)CC2)cc1 | 9.44%
64 | O=C(COc1ccc(Cl)cc1)N1CCN(S(=O)(=O)c2ccc(Cl)cc2)CC1 | 6%
65 | CCCC1CCC(=NNC(=S)NCCc2ccccc2)CC1 (configuration not stated) | -11.9%
66 | CCN(CC(=O)NCc1cccs1)C(=O)/C=C/c1ccc(C)cc1 | 1.05%

Row | SMILES | inhibition
67 | Cc1ccc(-n2ncc3c(=O)n(-c4ccc(C)c(C)c4)c(-c4ccco4)nc32)cc1 | -11.1%
68 | CN(Cc1ccc(F)cc1)C(=O)COc1ccc2ccccc2c1 | 3.08%
69 | CC(C)Cn1c(N2CCN(C(=O)/C=C/c3ccccc3)CC2)nc2ccccc21 | -6.12%
70 | O=C(c1cc2ccccc2o1)N1CCN(S(=O)(=O)c2ccc(Cl)s2)CC1 | 3.41%
71 | O=C(c1cc(=O)c2ccccc2o1)N1CCN(c2ccccc2)CC1 | 2.55%
72 | COc1ccccc1N1CCN(C(=O)c2cc(-c3ccc(Br)cc3)on2)CC1 | 9.03%
73 | Cc1cc(Cl)c2oc(C(=O)N3CCC(O)(c4ccccc4)CC3)c(C)c2c1 | -14%
74 | O=C(COc1ccc2c(c1)CCC2)N1CCN(c2ccc(F)cc2)CC1 | -10.9%
75 | COc1ccc(-c2cn(-c3ccc(OC)cc3)c(=S)[nH]2)cc1 | 3.97%
76 | O=C(/C=C/c1cccc(C(F)(F)F)c1)N1CCN(c2ccccn2)CC1 | -8.93%
77 | CCCCN=C1C([N+](=O)[O-])=CC=C2C1=NC1(CCCCC1)N2O | -14.2%
78 | COc1ccc(NC(=O)N2CCC(Cc3ccccc3)CC2)cc1 | -4.45%
79 | CCOC(=O)N1CCN(C(=O)COc2ccc(Br)cc2)CC1 | 2.79%
80 | FC(F)(F)Oc1ccccc1C(c1nnnn1C1CCCCC1)N1CCN(C/C=C/c2ccccc2)CC1 (configuration not stated) | 3.49%
81 | O=C(COc1ccc2ccccc2c1)N1CCN(C(=O)c2cccs2)CC1 | 6.4%
82 | COc1cccc(NC(=O)Cn2c3ccccc3c3nc4n(c(=O)c32)CCS4)c1 | -5.55%
83 | Cc1nc(-c2ccccc2)sc1C(=O)/C=C/c1ccccc1 | 12%
84 | O=C(/C=C/c1ccc(Cl)cc1)N1CCN(c2ccccc2[N+](=O)[O-])CC1 | 3.83%
85 | COc1ccc(OCC(=O)N2CCN(C(=O)c3cccs3)CC2)cc1 | 8.51%
86 | CC1(Cc2ccccc2C#N)C(=O)Nc2ccc(-c3ccc4[nH]ccc4c3)cc21 (configuration not stated) | -12.8%
87 | Cc1ccc(S(=O)(=O)NCCNC(C)c2ccc(Br)cc2)cc1 (configuration not stated) | 4.8%
